D2 PAM-1: potentiates the human D2 dopamine receptor allosterically; potentiation, % (test concentration not listed); DiscoveRx D2 beta-arrestin cells, luminescence, 90 min; 100% = 57 uM dopamine signal; 360,000 compounds, 0.23% hits; in the data active means potentiation above about 50%; inconclusive means mostly about 30% to 49%
Target sequence (P14416 whole entry, looked up): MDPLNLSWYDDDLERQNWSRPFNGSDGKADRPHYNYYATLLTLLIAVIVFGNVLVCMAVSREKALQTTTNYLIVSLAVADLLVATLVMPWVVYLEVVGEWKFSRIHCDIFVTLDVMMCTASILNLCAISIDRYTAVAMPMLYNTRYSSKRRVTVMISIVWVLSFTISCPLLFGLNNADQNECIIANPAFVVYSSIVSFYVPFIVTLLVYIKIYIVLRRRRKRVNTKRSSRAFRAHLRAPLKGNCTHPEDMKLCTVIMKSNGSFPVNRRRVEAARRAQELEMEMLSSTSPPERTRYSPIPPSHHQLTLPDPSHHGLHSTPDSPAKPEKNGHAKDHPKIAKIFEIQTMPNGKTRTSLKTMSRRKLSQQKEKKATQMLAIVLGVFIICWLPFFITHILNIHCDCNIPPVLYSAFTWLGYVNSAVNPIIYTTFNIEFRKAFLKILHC
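PathHunter beta-arrestin assay in DiscoveRx D2 cells. Compounds were added with an EC20 of dopamine (50 nM final) for 90 min at 37 deg C. Luminescence was read 1 h after detection reagent, with 57 uM dopamine as the EC100 control.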
D2 ag-1: activates the human D2 dopamine receptor | P14416 | HEK293 T-REx D2 cells, calcium flux agonist mode | activation, % at 2 µM | 340,000 compounds, 0.53% hits | AID 485358;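 active means activation over 3 SD above normal in the single-dose calcium agonist read, cut at about 30% in these data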; further: 0% is about no effect
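Agonism is scored from calcium flux in a force-coupled, inducible HEK293 cell line expressing D2, read kinetically for 180 s after compound addition against dopamine controls.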
D2 antag: antagonizes the human D2 dopamine receptor; P14416; HEK293 TREx D2 cells, calcium flux, dopamine EC80; inhibition, % at 10 µM; 340,000 compounds, 2% hits; AID 485344; in the data active means inhibition above about 30%; inactive means below that, where a call was filed; further: 0% is about no effect
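Inhibition of EC80 dopamine-driven calcium flux, recorded kinetically, defines activity here; cells are a tetracycline-induced HEK293 T-REx line expressing force-coupled D2.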
D2 PAM-2: D2 dopamine receptor (human) potentiation. HEK293 T-REx D2, calcium flux, EC20 dopamine potentiation. potentiation, % at 10 µM. 340,000 compounds, 0.34% hits. AID 485347;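 active means potentiation over 3 SD above the plate norm, cut at about 30% in these data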; further: 0% is about no effect
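Tetracycline-induced HEK293 T-REx cells force-coupled to calcium signalling expressed D2; compounds were pin-added after a 10 s baseline, read kinetically 180 s, then an EC20 dopamine challenge followed with a further 180 s calcium read.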
D2 ag-2: human D2 receptor agonism in beta-arrestin assay; P14416; DiscoveRx PathHunter D2 beta-arrestin, luminescence, 90 min; 100% = 57 uM dopamine signal; activation, % (no concentration beside the values); 360,000 compounds, 0.084% hits; in the data active means activation above about 40%; inconclusive means between about 15% and that limit
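Agonist mode: compounds alone added to overnight-plated D2 PathHunter cells for 90 min at 37 C, with 57 uM final dopamine (EC100) defining full response. Beta-arrestin recruitment detected by chemiluminescent reagent, read after 1 h at ambient temperature.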
Active calls of the source: *; ? = inconclusive; . = no result given. Hits are enriched below; roughly 2.4% of the tested compounds scored in any of these assays.

SMILES	D2 PAM-1	D2 ag-1	D2 antag	D2 PAM-2	D2 ag-2
O=C(NCCc1ccc(Cl)cc1)c1ccc(CS(=O)(=O)c2ccc(Cl)cc2)o1	.	.	.	-10.6	.
CCOC(=O)C1CCCN(CC(O)COc2ccccc2C(C)=O)C1 (stereo not drawn)	-14.0	-0.8	-9.3	-22.4	-1.2
CC1CCC(=NNC(=O)Cc2ccccc2)CC1 (stereo not drawn)	8.7	0.0	43.5*	-10.5	1.1
Cc1cc(NC(=O)COc2coc(CN3CCN(c4ccc(F)cc4)CC3)cc2=O)no1	-6.6	-0.9	-5.6	1.7	-1.2
CC1Cc2cc(S(=O)(=O)NCc3ccc(N(C)C)cc3)ccc2N1C(=O)C1CCC1 (stereo not drawn)	.	-1.1	.	6.0	.
Cc1ccc(S(=O)(=O)N(C)C)cc1NC(=O)COC(=O)c1n[nH]c(=O)c2ccccc12	-18.5	-0.5	51.7*	-20.6	-6.8
C=CCn1c(CCNC(=O)c2cccs2)nnc1SCC(=O)Nc1cccc(C(C)=O)c1	-20.9	-0.4	33.9*	7.3	-1.2
Cc1ccc(-c2csc3ncnc(N4CCN(Cc5ccccc5)CC4)c23)cc1	-2.9	.	.	.	-2.1
COc1ccc(S(=O)(=O)N2CCN(c3ccccc3)CC2)cc1OC	6.7	.	.	.	2.0
Cn1c(Cn2c(=O)sc3ccccc32)nnc1SCC(=O)NCc1ccco1	-0.7	0.6	12.2	-9.8	-7.4
CCc1ccc(NC(=O)COC(=O)CCCC2=NS(=O)(=O)c3ccccc3N2)cc1	-5.9	-0.6	-4.9	9.6	2.3
COc1ccc(N2CC(C(=O)Nc3nc4ccc(OC)cc4s3)CC2=O)cc1 (stereo not drawn)	1.2	0.6	-11.8	1.5	-0.9
Cc1c(NC(=O)c2ccc(Br)o2)c(=O)n(-c2ccccc2)n1C	-2.2	-0.6	-5.0	30.8*	-2.5
OCCN(Cc1nc(-c2ccc3c(c2)OCO3)no1)Cc1cccs1	-11.5	0.6	38.8*	-15.4	-5.1
O=C(COc1ccccc1Cl)Nc1cnn(Cc2ccccc2)c1	-13.0	-0.6	-14.1	-2.6	0.7
Cc1ccc(N2CCN(C(=O)C3CCN(S(=O)(=O)c4ccc5c(c4)oc(=O)n5C)CC3)CC2C)cc1 (stereo not drawn)	.	-1.0	.	3.1	.
CC(C)(C)C1(c2ccccc2)NC(=O)N(CC(=O)N2CCOCC2)C1=O (stereo not drawn)	9.8	0.4	43.8*	-17.4	1.9
CCN1CCN(c2c(S(=O)(=O)c3ccc(C)c(C)c3)cnc3ccc(F)cc23)CC1	-11.9	-0.7	37.1*	-21.4	-4.6
CCc1ccccc1NC(=S)NC1CC2CCCC(C1)N2Cc1cccs1 (stereo not drawn)	-19.0	-0.8	71.7*	-23.0	-1.2
Cc1noc(NS(=O)(=O)c2ccc(NS(=O)(=O)c3ccc(Cl)cc3)cc2)c1C	-8.1	.	.	.	-3.2
CN(Cc1ccccc1)C(=O)c1cccc(NC(=O)c2ccco2)c1	-5.3	-0.5	-8.0	-8.0	-5.0
Cc1ccc(NC(=O)Cn2ccsc2=N)cc1S(=O)(=O)N(C)C	-14.8	-0.3	35.5*	-24.0	-3.1
O=C1Cc2ccccc2Sc2c(OCCN3CCCCC3)cccc21	-32.2	2.3	80.3*	-18.0	-8.7
CC1(C2CC2)NC(=O)N(CC(=O)N2CCN(S(=O)(=O)c3ccc(F)c(F)c3)CC2)C1=O (stereo not drawn)	-12.6	-1.1	22.0	9.6	0.0
CCSc1nc2ccccc2n1CC(=O)OC	-5.6	0.0	-5.8	-0.1	-3.6
SMILES	D2 PAM-1	D2 ag-1	D2 antag	D2 PAM-2	D2 ag-2
Cc1ccc(NC(=O)[C@H](NC(=O)[C@@H]2Cc3ccccc3CN2)c2ccccc2)cc1	-33.0	0.9	-5.8	-23.9	0.0
N/C(=N\OC(=O)COc1ccc(Cl)cc1Cl)c1ccncc1	-19.9	-0.8	9.1	-3.1	-0.9
Cc1cccc(OCC(=O)OC(C)C(=O)Nc2ccc(Cl)cn2)c1 (stereo not drawn)	0.0	-0.8	-1.0	4.0	-4.7
CC(=O)Nc1ccc(OC(=O)c2ccc(Cl)cc2)cc1	-14.0	0.0	32.9*	-1.8	0.8
Cc1ccc(NC(=O)C(C)Sc2nc(-c3ccccc3)cc(=O)[nH]2)cc1 (stereo not drawn)	-7.5	-0.6	36.5*	-0.8	-2.7
Cc1cc(C)c(C#N)c(N2CCN(Cc3ccccc3)CC2)n1	-21.3	0.7	73.8*	-26.8	-0.4
Cc1cccc(S(=O)(=O)Nc2ccc(-c3cn4ccccc4n3)cc2)c1	23.4	0.4	0.6	9.6	-0.4
COc1ccc(C(=O)Nc2cccc(C(=O)OCc3cc(=O)n4nc(C5CC5)sc4n3)c2)cc1	.	-0.4	.	16.7	.
COC(=O)c1ccc(OCC(O)CN2C(=O)c3ccccc3C2=O)cc1 (stereo not drawn)	-1.8	37.8*	-3.9	-17.4	0.8
CC(C)Oc1cccc(C(=O)Nc2ccccc2N2CCOCC2)c1	-1.9	-0.4	33.4*	-1.8	2.1
COc1cc(C(=O)Nc2c(C(=O)O)[nH]c3ccc(C)cc23)cc(OC)c1OC	-9.5	-0.9	34.3*	19.0	-0.4
COc1ccccc1N1CCN(CCCCCCOc2ccc(F)cc2)CC1	-29.6	6.3	81.1*	-48.4	-0.9
CCN1CCN(S(=O)(=O)c2ccc(Cl)c(C(=O)NC3CC3)c2)CC1	-5.6	0.9	-53.0	-6.6	-2.5
CCOC(=O)C(C(=O)OCC)C(Nc1cccc(Br)c1)c1ccccc1 (stereo not drawn)	-19.2	1.6	2.6	0.9	-2.7
Cc1cccc(C(=O)NCC(=O)OC(C)C(=O)Nc2ccc(Cl)cn2)c1 (stereo not drawn)	-19.3	2.2	37.2*	2.3	-1.1
O=C(C1COc2ccccc2O1)N1CCN(c2ccccc2)CC1 (stereo not drawn)	-13.1	-0.4	40.6*	-4.5	-0.8
O=C(Oc1ccccc1F)c1ccc2c(=O)n3c(nc2c1)CCC3	5.7	-0.3	31.8*	-7.1	-1.2
Cc1nc(NS(=O)(=O)c2ccccc2)sc1NC(=O)Nc1ccc(Cl)cc1	-3.4	0.9	-18.2	-16.0	5.7
CC(C)c1ccc(NC(=O)[C@H](NC(=O)[C@@H]2Cc3ccccc3CN2)c2ccccc2)cc1	-19.0	-0.5	32.7*	-11.0	-2.6
CCn1c(CNc2ccc(Cl)cc2)nnc1SCCN1CCCCC1	-52.6	-0.1	50.0*	-26.9	-2.5
Cc1ccc(C(=O)N/N=C\c2cc3c(cc2Br)OCO3)s1	-10.5	-0.6	65.8*	-31.3	-2.8
Cc1ccc2oc(=O)cc(CN3CCN(Cc4ccccc4)CC3)c2c1	-13.0	-1.0	51.9*	-20.9	-0.1
Cn1c(=O)n(C)c2cc(N3CCOCC3)c(NS(=O)(=O)c3ccc(Br)cc3)cc21	.	0.9	.	-2.0	.
CC(C)C(=O)NC(C)C(c1cccs1)N1CCOCC1 (stereo not drawn)	7.2	0.2	-13.1	10.0	-3.0
CNC(=O)C[C@H]1C(=O)N(c2ccc(Br)cc2)C[C@@H]1CSC	1.8	.	.	.	-1.5
CCOC(=O)c1ccc2c(c1)N(CC(=O)N1CCCC1)C(=O)C(C)(C)O2	-15.4	0.2	-2.5	45.4*	-3.3
COc1ccc(/C=C/C(=O)Nc2cc(C(F)(F)F)ccc2Cl)cc1	-25.8	0.5	32.0*	-20.5	4.3
Cc1n[nH]c(C)c1S(=O)(=O)N(CC(=O)NCc1ccccc1Cl)c1ccc(C(C)C)cc1	.	0.3	.	-7.9	.
CC1(OC(=O)C2CCCC2)C(=O)C=C2C=C(c3ccsc3)N(C3CCCC3)C=C2C1=O (stereo not drawn)	20.6	-0.8	37.4*	-3.4	9.1

Screening data deposited in PubChem BioAssay by National Center for Advancing Translational Sciences (NCATS).
